The results in this text go back to PubChem BioAssay AID504757 (Sanford-Burnham Center for Chemical Genomics, 2011).

In general, inhibition refers to the relative decrease from the control value, in per cent.

The assay deals with Cysteine protease ATG4B (Homo sapiens) (UniProt Q9Y4P1). Put plainly: re-tested blockers of ATG4B cleavage activity – biochemical, fluorescence, single concentration, confirmation (AID 504757). The conditions noted are these: ATG4B protease fluorescent substrate cleavage assay; at 8.33 µM; hits give high values.

The other results are listed elsewhere or left out. The source made the active and inactive calls. Cut-off read from the data, not from the text of the source: active = inhibition above about 39%; inactive = the rest.

Chain of Cysteine protease ATG4B (Homo sapiens) (Q9Y4P1 whole entry, looked up): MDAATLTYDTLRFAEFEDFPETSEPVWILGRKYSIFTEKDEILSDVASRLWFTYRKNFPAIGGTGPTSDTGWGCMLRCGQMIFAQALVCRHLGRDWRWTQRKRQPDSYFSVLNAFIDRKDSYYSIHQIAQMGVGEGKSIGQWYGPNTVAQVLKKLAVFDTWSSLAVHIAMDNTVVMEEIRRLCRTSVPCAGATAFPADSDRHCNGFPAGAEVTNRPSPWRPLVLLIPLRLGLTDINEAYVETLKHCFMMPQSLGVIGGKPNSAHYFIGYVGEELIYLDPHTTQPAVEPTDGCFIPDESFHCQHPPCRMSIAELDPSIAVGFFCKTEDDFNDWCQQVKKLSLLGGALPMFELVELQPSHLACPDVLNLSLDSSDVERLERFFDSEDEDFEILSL

As to `Cc1cc(OCc2cc(C(=O)O)oc2C)c2c3c(c(=O)oc2c1)CCCC3`, the inhibition is 66.3% (active).
